The supplement of paper PMC10933113
Where a name gives a salt, the structure may show the parent alone. ± gives the uncertainty stated by the source.

test system: THP-1; experiment: CD86 surface expression induction over DMSO control (% over DMSO); higher = stronger dendritic cell activation; settings: exposure time: 24 h
Experimental: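 hCLAT-like CD54 and CD86 surface expression on THP1 cells after 24 h exposure at a single concentration (highest non-cytotoxic concentration, or 100-200 µM if not cytotoxic). Flow cytometry (iQue) was run on 5,000 live cells.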

Compound	CD86 surface expression induction
[CH3][Hg][Cl] [Methyl mercuric (II) chloride] (10 µM)	86 ± 7.1
[Cl][Cd][Cl] [Cadmium II chloride] (200 µM)	51.1 ± 5.8
CCOCN(C(=O)CCl)c1c(C)cccc1CC [Acetochlor] (10 µM)	90 ± 25
Cc1ccc2c(c1N)C(=O)c1ccccc1C2=O [1-Amino-2-methylanthraquinone] (100 µM)	102 ± 24
O=C(CCl)c1ccccc1 [2-Chloroacetophenone] (100 µM)	8.54 ± 19
CC(C)Nc1ccc(Nc2ccccc2)cc1 [N-Isopropyl-N'-phenyl-p-phenylenediamine] (10 µM)	91.4 ± 6.8
CCOC(=O)NC(=S)Nc1ccccc1NC(=S)NC(=O)OCC [Thiophanate] (100 µM)	10.2 ± 18
Cl/C=C\C[N+]12CN3CN(CN(C3)C1)C2 [Chloroallyl methenamine chloride] (10 µM)	-4.14 ± 1.1
c1ccc2sc(SNC3CCCCC3)nc2c1 [N-Cyclohexyl-2-benzothiazolesulfenamide] (100 µM)	8.63 ± 9.4
O=C1C(Cl)=C(Cl)C(=O)C(Cl)=C1Cl [Chloranil] (100 µM)	16.6 ± 9.4
CN1C[C@H](C(=O)N[C@]2(C)O[C@@]3(O)[C@@H]4CCCN4C(=O)[C@H](Cc4ccccc4)N3C2=O)C=C2c3cccc4[nH]cc(c34)C[C@H]21 [Ergotamine D-tartrate*] (79 µM)	63 ± 77
CCC(C)(NC(=O)c1cc(Cl)c(C)c(Cl)c1)C(=O)CCl (centres undefined) [Zoxamide] (10 µM)	-5.9 ± 2.3
CCS(=O)(=O)CCSP(=O)(OC)OC [Demeton-S-methylsulphon] (10 µM)	-12.6 ± 14
CC(C)(C)C(=O)CCl [1-Chloro-3,3-dimethyl-butan-2-one] (200 µM)	-2.11 ± 2.4
COc1ccc(O)c(C(C)(C)C)c1 [2-tert-Butyl-4-methoxyphenol] (200 µM)	-4.34 ± 6.1
c1cc(OCC2CO2)cc(OCC2CO2)c1 (centres undefined) [Diglycidyl resorcinol ether (DGRE)] (10 µM)	-10.6 ± 5
COc1ccc(C(c2ccc(OC)cc2)C(Cl)(Cl)Cl)cc1 [Methoxychlor] (200 µM)	70.8 ± 55
[OH-].c1cc[c]([Sn+]([c]2ccccc2)[c]2ccccc2)cc1 [Triphenyltin hydroxide] (10 µM)	77.3 ± 9.9
N#CCC#N [Propanedinitrile] (199 µM)	-2.3 ± 0.49
CCOC(=O)CC(SP(=S)(OC)OC)C(=O)OCC (centres undefined) [Malathion] (100 µM)	-0.63 ± 4.7

Compound	CD86 surface expression induction
Nc1cc(Cl)ccc1O [2-Amino-4-chlorophenol] (200 µM)	41.9 ± 31
O=C(CCl)CCl [1,3-Dichloropropanone] (200 µM)	16.5 ± 17
O=C(O)c1ccc(=O)[nH]c1 [6-Hydroxynicotinic acid] (100 µM)	-4.7 ± 6.2
CCOP(=S)(OCC)Oc1cnc2ccccc2n1 [Quinalphos] (200 µM)	-2.83 ± 2.4
O=C1OC(CCN2CCCCC2)OC1(c1ccccc1)c1ccccc1 (centres undefined) [Pipoxolan hydrochloride] (100 µM)	98.2 ± 160
O=[N+]([O-])c1cc([N+](=O)[O-])c2ccccc2c1 [1,3-Dinitronaphthalene] (200 µM)	2.95 ± 4.5
CCOP(=S)(OCC)SC(CCl)N1C(=O)c2ccccc2C1=O (centres undefined) [Dialifor] (100 µM)	0.69 ± 0.85
Nc1ccc(Cl)cc1N [4-Chloro-1,2-diaminobenzene*] (200 µM)	71.3 ± 120
CC(C)CC(C)Nc1ccc(Nc2ccccc2)cc1 (centres undefined) [N-(1,3-Dimethylbutyl)-N'-phenyl-p-phenylenediamine] (10 µM)	59.8 ± 11
S=C=NCc1ccccc1 (10 µM)	64.3 ± 6.8
OC[P+](CO)(CO)CO [Tetrakis(hydroxymethyl)phosphonium SO4] (100 µM)	6.79 ± 11
C[C@]12CC[C@H](O)C[C@H]1CC[C@@H]1[C@@H]2C[C@@H](O)[C@]2(C)[C@@H](C3=CC(=O)OC3)CC[C@]12O [Digoxigenin] (10 µM)	46.8 ± 22
CCNc1nc(NC(C)(C)C)nc(SC)n1 [Terbutryn] (100 µM)	0.6 ± 2.4
CS/C(C)=N\OC(=O)N(C)SN(C)C(=O)O/N=C(\C)SC [Thiodicarb] (10 µM)	-14.6 ± 7.8
Nc1ccc2ccccc2c1 [2-Naphthylamine] (100 µM)	68.7 ± 65
NCCc1ccc(O)cc1 [Tyramine] (100 µM)	-4.16 ± 4.5
Fc1ccc(Oc2ccnc3cc(Cl)cc(Cl)c23)cc1 [Quinoxyfen] (200 µM)	2.53 ± 5
OCc1ccco1 [Furfuryl alcohol] (201 µM)	5.82 ± 11
ClC1=C(Cl)C2(Cl)C3C(Cl)C(Cl)CC3C1(Cl)C2(Cl)Cl (centres undefined) [Chlordane] (200 µM)	33.3 ± 45
